Holding throughout (assay): DAPPL (digital affinity profiling via proximity ligation, sequencing); 10 mM Tris-HCl pH 7.5, 50 mM NaCl, 1 mM DTT, 4% glycerol, room temperature, 30 min; GST-TFs on glutathione beads, 16-mer random dsDNA library, 0.1% formaldehyde crosslink after washing; high values mean tight binding
The target in one assay is T1, FEV (Homo sapiens, UniProt Q99581 1-238).
T1 sequence: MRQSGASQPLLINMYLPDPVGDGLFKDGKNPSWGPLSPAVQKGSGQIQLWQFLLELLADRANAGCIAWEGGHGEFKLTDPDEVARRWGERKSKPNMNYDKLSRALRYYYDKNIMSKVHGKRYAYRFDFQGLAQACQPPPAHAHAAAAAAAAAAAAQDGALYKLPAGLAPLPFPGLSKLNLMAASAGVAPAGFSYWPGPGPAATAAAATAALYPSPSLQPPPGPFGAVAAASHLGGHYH
The conditions noted are these: protein: recombinant; tags: N-terminal GST; dsDNA, one strand shown. The method in brief: (§1)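 Human transcription factors fused to GST were expressed in yeast, captured on glutathione beads, given DNA barcodes and pooled with a GST-only negative control. Pools were incubated with 200 nmole of a 16-mer random double-stranded DNA library in Tris/NaCl/DTT/glycerol buffer at room temperature for 30 min. They were then washed, crosslinked with 0.1% formaldehyde, proximity-ligated (BsaI/T4 ligase, 1 h, 37 °C), PCR-amplified and sequenced on an Illumina NextSeq500. Binding signal is each 6-mer's read frequency for a factor divided by its frequency for the GST control.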

Another assay concerns the target ETV5 (Homo sapiens, UniProt P41161 1-510). The settings on record: protein: recombinant; tags: N-terminal GST; dsDNA, one strand shown. The method in brief:
as §1

A further assay has as its target HSF1 (Homo sapiens, UniProt Q00613 1-529). The conditions noted are these: protein: recombinant; tags: N-terminal GST; chain copies: 3; dsDNA, one strand shown. The procedure, abridged: as §1
The target of the next assay is T2, SPIC (Homo sapiens, UniProt Q8N5J4 1-248).
T2 sequence: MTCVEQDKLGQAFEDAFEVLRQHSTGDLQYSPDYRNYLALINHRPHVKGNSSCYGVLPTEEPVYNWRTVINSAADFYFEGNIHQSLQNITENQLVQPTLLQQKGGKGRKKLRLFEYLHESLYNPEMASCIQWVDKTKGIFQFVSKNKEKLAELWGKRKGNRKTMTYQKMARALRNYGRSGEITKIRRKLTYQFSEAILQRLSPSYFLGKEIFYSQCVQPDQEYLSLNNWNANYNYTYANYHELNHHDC
The settings on record: protein: recombinant; tags: N-terminal GST; dsDNA, one strand shown. The procedure, abridged:
as §1

A further assay addresses ELF4 (Homo sapiens, UniProt Q99607 1-663). The settings on record: protein: recombinant; tags: N-terminal GST; dsDNA, one strand shown. The procedure, abridged: as §1
For another assay, the target named is T3, ELK4 (Homo sapiens, UniProt P28324-2 1-405).
T3 sequence: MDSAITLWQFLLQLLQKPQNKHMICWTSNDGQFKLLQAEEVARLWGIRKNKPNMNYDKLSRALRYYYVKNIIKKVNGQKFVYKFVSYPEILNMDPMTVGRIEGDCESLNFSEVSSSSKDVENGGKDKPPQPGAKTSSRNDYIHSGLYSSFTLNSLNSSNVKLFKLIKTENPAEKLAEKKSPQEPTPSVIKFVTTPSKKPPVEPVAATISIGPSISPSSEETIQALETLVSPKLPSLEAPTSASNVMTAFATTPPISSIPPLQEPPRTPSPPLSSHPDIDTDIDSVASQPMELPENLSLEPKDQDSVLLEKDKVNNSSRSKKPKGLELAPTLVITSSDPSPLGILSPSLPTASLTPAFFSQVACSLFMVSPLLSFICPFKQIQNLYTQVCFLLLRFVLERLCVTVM
The conditions noted are these: protein: recombinant; tags: N-terminal GST; dsDNA, one strand shown. The method in brief:
as §1

The target in another assay is T4, ETV2 (Homo sapiens, UniProt O00321 1-342).
T4 sequence: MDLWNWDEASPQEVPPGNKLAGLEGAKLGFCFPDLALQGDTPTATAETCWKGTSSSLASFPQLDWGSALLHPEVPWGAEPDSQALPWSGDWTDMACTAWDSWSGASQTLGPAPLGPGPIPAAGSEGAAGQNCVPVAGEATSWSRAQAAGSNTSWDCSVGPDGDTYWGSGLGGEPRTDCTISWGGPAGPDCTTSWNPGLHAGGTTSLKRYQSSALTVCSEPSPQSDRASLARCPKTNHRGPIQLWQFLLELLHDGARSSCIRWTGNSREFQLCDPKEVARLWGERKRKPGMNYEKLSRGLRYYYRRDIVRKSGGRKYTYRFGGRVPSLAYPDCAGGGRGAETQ
The conditions noted are these: protein: recombinant; tags: N-terminal GST; dsDNA, one strand shown. The procedure, abridged: as §1

The next assay has as its target T5, ELF3 (Homo sapiens, UniProt P78545 1-371).
T5 sequence: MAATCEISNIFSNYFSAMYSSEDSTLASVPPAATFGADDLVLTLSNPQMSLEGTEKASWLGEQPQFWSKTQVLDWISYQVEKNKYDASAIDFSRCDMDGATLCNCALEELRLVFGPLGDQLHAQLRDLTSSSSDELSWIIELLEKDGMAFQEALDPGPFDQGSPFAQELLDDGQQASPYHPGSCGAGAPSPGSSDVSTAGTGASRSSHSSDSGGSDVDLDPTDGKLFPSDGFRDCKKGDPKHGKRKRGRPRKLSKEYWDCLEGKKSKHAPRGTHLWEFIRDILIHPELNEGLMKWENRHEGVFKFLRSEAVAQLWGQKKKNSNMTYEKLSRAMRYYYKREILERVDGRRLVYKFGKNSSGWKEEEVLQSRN
The conditions noted are these: protein: recombinant; tags: N-terminal GST; dsDNA, one strand shown. The method in brief: as §1

The target in a further assay is CRX (Homo sapiens, UniProt O43186 1-299). The settings on record: protein: recombinant; tags: N-terminal GST; dsDNA, one strand shown. The procedure, abridged: as §1
Sequence of CRX (O43186 whole entry): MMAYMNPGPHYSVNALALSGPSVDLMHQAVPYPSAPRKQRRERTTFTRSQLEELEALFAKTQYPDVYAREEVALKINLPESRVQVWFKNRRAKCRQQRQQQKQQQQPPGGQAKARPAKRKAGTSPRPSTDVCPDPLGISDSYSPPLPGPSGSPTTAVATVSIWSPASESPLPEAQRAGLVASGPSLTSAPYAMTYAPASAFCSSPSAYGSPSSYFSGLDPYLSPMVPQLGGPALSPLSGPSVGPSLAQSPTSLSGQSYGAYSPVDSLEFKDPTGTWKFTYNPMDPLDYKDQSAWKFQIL
Another assay concerns the target ETV1 (Homo sapiens, UniProt P50549 1-477). The conditions noted are these: protein: recombinant; tags: N-terminal GST; dsDNA, one strand shown. The method in brief: as §1

Sequence of ELF4 (Q99607 whole entry): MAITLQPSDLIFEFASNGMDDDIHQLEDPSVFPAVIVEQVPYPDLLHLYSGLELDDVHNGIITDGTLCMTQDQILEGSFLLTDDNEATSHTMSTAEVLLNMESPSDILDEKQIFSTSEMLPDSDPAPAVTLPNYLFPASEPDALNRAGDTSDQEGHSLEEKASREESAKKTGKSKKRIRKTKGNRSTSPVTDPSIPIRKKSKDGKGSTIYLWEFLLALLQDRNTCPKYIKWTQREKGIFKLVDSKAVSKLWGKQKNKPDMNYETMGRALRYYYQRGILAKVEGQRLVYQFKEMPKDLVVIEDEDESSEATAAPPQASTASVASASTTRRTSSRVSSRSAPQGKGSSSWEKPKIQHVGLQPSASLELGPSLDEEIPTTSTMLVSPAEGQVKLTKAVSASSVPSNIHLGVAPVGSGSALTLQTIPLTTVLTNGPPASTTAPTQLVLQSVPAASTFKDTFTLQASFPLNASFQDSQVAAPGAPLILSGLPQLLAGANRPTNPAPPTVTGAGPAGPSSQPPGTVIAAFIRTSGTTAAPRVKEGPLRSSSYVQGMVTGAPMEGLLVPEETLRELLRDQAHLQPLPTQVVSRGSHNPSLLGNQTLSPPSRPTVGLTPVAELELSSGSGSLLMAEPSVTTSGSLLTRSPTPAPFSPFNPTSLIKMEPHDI
Sequence of ETV1 (P50549 whole entry): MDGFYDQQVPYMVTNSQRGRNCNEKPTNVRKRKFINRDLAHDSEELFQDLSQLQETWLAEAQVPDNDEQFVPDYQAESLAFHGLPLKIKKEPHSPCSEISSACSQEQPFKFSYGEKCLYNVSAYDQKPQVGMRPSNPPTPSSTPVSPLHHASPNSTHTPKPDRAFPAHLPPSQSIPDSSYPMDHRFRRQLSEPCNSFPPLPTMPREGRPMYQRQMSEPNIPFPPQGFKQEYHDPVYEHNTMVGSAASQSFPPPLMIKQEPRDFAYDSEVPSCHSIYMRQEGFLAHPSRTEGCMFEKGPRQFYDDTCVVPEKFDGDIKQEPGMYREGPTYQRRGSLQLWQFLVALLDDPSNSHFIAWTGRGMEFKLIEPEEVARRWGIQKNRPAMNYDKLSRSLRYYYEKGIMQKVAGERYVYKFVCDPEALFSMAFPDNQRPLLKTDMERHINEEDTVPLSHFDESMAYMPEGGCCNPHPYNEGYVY
Sequence of ETV5 (P41161 whole entry): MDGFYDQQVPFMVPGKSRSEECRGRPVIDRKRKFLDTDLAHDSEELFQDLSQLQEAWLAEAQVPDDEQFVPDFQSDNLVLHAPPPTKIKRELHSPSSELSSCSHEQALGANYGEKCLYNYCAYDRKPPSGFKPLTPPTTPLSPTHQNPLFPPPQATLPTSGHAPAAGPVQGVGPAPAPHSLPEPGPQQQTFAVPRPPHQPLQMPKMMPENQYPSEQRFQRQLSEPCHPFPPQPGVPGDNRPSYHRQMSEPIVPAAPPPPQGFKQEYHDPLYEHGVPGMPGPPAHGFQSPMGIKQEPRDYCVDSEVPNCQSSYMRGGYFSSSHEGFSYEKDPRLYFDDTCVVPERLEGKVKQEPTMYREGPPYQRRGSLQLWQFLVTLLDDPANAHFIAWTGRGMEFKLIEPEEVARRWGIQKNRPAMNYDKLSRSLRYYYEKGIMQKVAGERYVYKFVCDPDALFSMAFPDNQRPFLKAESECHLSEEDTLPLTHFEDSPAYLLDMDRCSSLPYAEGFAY
Sequence of HSF1 (Q00613 whole entry): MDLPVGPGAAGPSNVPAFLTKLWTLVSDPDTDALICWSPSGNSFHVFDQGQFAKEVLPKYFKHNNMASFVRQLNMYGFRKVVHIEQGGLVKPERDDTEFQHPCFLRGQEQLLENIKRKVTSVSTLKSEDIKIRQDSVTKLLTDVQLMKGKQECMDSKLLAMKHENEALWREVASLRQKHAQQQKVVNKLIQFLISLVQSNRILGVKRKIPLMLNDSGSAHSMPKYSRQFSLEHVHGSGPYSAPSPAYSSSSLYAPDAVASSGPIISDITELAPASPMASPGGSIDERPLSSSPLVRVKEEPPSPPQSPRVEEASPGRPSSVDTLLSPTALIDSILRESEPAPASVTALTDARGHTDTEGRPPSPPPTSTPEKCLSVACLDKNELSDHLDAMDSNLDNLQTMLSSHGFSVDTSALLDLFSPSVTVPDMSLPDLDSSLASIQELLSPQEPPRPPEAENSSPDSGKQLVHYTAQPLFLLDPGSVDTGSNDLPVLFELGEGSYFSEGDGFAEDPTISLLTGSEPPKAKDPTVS

Consider CTGATA, for which the binding signal with FEV was 1.14 fold enrichment (6-mer frequency, TF over GST control); with ETV5 it was 1.18 fold enrichment (6-mer frequency, TF over GST control); with HSF1, 1.18 fold enrichment (6-mer frequency, TF over GST control); with SPIC, 1.11 fold enrichment (6-mer frequency, TF over GST control); with ELF4, 1.19 fold enrichment (6-mer frequency, TF over GST control); with ELK4, 1.35 fold enrichment (6-mer frequency, TF over GST control). In addition, the binding signal with ETV2 was 1.15 fold enrichment (6-mer frequency, TF over GST control); with ELF3 it was 1.13 fold enrichment (6-mer frequency, TF over GST control); in the assay with CRX, 1.26 fold enrichment (6-mer frequency, TF over GST control); with ETV1 it was 1.13 fold enrichment (6-mer frequency, TF over GST control).
For the sequence AATGTT, the binding signal with FEV is 1.47 fold enrichment (6-mer frequency, TF over GST control); with ETV5, 1.61 fold enrichment (6-mer frequency, TF over GST control); in the assay with HSF1, 2.33 fold enrichment (6-mer frequency, TF over GST control); with SPIC it was 1.68 fold enrichment (6-mer frequency, TF over GST control); with ELF4, 1.57 fold enrichment (6-mer frequency, TF over GST control); with ELK4, 1.46 fold enrichment (6-mer frequency, TF over GST control). Moreover, the binding signal is 1.43 fold enrichment (6-mer frequency, TF over GST control) in the assay with ETV2; 1.51 fold enrichment (6-mer frequency, TF over GST control) in the assay with ELF3; 1.59 fold enrichment (6-mer frequency, TF over GST control) in the assay with CRX; 1.66 fold enrichment (6-mer frequency, TF over GST control) in the assay with ETV1.
With TATGGG, the binding signal with FEV is 1.13 fold enrichment (6-mer frequency, TF over GST control); in the assay with ETV5, 1.18 fold enrichment (6-mer frequency, TF over GST control); in the assay with HSF1 it was 1.1 fold enrichment (6-mer frequency, TF over GST control); with SPIC it was 1.32 fold enrichment (6-mer frequency, TF over GST control); in the assay with ELF4, 1.18 fold enrichment (6-mer frequency, TF over GST control); in the assay with ELK4, 1.14 fold enrichment (6-mer frequency, TF over GST control). Moreover, the binding signal in the assay with ETV2 is 1.11 fold enrichment (6-mer frequency, TF over GST control); with ELF3, 1.18 fold enrichment (6-mer frequency, TF over GST control); with CRX, 1.36 fold enrichment (6-mer frequency, TF over GST control); with ETV1 it was 1.2 fold enrichment (6-mer frequency, TF over GST control).
In the case of AATGCC, the binding signal is 1.23 fold enrichment (6-mer frequency, TF over GST control) in the assay with FEV; 1.2 fold enrichment (6-mer frequency, TF over GST control) with ETV5; 1.07 fold enrichment (6-mer frequency, TF over GST control) with HSF1; 1.07 fold enrichment (6-mer frequency, TF over GST control) with SPIC; 1.21 fold enrichment (6-mer frequency, TF over GST control) in the assay with ELF4; 1.16 fold enrichment (6-mer frequency, TF over GST control) with ELK4. Further, the binding signal was 1.06 fold enrichment (6-mer frequency, TF over GST control) in the assay with ETV2; 1.24 fold enrichment (6-mer frequency, TF over GST control) in the assay with ELF3; 1.16 fold enrichment (6-mer frequency, TF over GST control) with CRX; 1.11 fold enrichment (6-mer frequency, TF over GST control) with ETV1.
As to CTTCAA, the binding signal in the assay with FEV is 1.33 fold enrichment (6-mer frequency, TF over GST control); in the assay with ETV5 it was 1.28 fold enrichment (6-mer frequency, TF over GST control); with HSF1 it was 1.38 fold enrichment (6-mer frequency, TF over GST control); with SPIC, 1.32 fold enrichment (6-mer frequency, TF over GST control); in the assay with ELF4, 1.29 fold enrichment (6-mer frequency, TF over GST control); with ELK4, 1.52 fold enrichment (6-mer frequency, TF over GST control). Also, the binding signal in the assay with ETV2 was 1.46 fold enrichment (6-mer frequency, TF over GST control); with ELF3, 1.37 fold enrichment (6-mer frequency, TF over GST control); with CRX, 1.22 fold enrichment (6-mer frequency, TF over GST control); with ETV1, 1.36 fold enrichment (6-mer frequency, TF over GST control).
As to CTTGCT, the binding signal with FEV was 1.25 fold enrichment (6-mer frequency, TF over GST control); in the assay with ETV5, 1.39 fold enrichment (6-mer frequency, TF over GST control); in the assay with HSF1, 1.24 fold enrichment (6-mer frequency, TF over GST control); in the assay with SPIC it was 1.52 fold enrichment (6-mer frequency, TF over GST control); with ELF4 it was 1.35 fold enrichment (6-mer frequency, TF over GST control); with ELK4, 1.34 fold enrichment (6-mer frequency, TF over GST control). Further, the binding signal is 1.58 fold enrichment (6-mer frequency, TF over GST control) with ETV2; 1.52 fold enrichment (6-mer frequency, TF over GST control) in the assay with ELF3; 1.18 fold enrichment (6-mer frequency, TF over GST control) with CRX; 1.36 fold enrichment (6-mer frequency, TF over GST control) in the assay with ETV1.
Take ACTTGC: the binding signal in the assay with FEV is 1.4 fold enrichment (6-mer frequency, TF over GST control); with ETV5, 1.49 fold enrichment (6-mer frequency, TF over GST control); in the assay with HSF1 it was 1.25 fold enrichment (6-mer frequency, TF over GST control); with SPIC, 1.36 fold enrichment (6-mer frequency, TF over GST control); with ELF4, 1.47 fold enrichment (6-mer frequency, TF over GST control); with ELK4, 1.44 fold enrichment (6-mer frequency, TF over GST control). Further, the binding signal is 1.36 fold enrichment (6-mer frequency, TF over GST control) in the assay with ETV2; 1.79 fold enrichment (6-mer frequency, TF over GST control) with ELF3; 1.12 fold enrichment (6-mer frequency, TF over GST control) in the assay with CRX; 1.37 fold enrichment (6-mer frequency, TF over GST control) with ETV1.
On to ATTACA, for which the binding signal is 1.06 fold enrichment (6-mer frequency, TF over GST control) in the assay with FEV; 1.07 fold enrichment (6-mer frequency, TF over GST control) with ETV5; 1.4 fold enrichment (6-mer frequency, TF over GST control) in the assay with HSF1; 1.15 fold enrichment (6-mer frequency, TF over GST control) with SPIC; 1.16 fold enrichment (6-mer frequency, TF over GST control) with ELF4; 1.2 fold enrichment (6-mer frequency, TF over GST control) with ELK4. Also, the binding signal was 1.14 fold enrichment (6-mer frequency, TF over GST control) with ETV2; 1.16 fold enrichment (6-mer frequency, TF over GST control) with ELF3; 1.86 fold enrichment (6-mer frequency, TF over GST control) in the assay with CRX; 1.17 fold enrichment (6-mer frequency, TF over GST control) in the assay with ETV1.
